Data as given in PubChem BioAssay AID485270 (The Scripps Research Institute Molecular Screening Center, 2010).
The whole screen tested about 330,000 compounds, of which about 5,800 (1.8%) were called active. Cut-off read from the data, not from the text of the source: active = inhibition mostly above about 38% (no sharp cut-off); inactive = mostly below about 40%. This excerpt belongs to a sample that is enriched for actives.

The compounds below were run against Orexin/Hypocretin receptor type 1 (Homo sapiens) (UniProt O43613) (assay: blocks the human orexin 1 receptor (AID 485270;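 note: 0% = agonist challenge alone and 100% = reference antagonist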)). Settings: OX1R-expressing cells, FRET antagonist read-out; at 6.6 µM; stronger effect = higher value.
Chain of Orexin/Hypocretin receptor type 1 (Homo sapiens) (O43613 whole entry, looked up): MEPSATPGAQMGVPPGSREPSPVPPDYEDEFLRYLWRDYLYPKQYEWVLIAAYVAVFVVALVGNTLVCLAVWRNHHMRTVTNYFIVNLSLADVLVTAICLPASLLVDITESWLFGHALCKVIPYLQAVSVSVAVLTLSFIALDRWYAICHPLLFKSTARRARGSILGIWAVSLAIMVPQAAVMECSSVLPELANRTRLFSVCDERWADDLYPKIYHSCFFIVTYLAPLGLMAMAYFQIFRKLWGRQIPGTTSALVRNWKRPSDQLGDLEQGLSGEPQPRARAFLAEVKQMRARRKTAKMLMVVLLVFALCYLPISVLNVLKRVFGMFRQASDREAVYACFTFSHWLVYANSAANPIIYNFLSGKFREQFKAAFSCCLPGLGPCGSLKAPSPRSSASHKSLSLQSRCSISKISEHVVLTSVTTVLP

inhibition, active:
O=C(O)CCC(=O)Nc1nc2ccc([N+](=O)[O-])cc2s1 78.8%
C/C(N)=C(/C#N)C(=O)COC(=O)c1cc(-c2ccc(C)cc2)nc2ccccc12 86.7%
CCOc1ccc(CCNC(=O)C(CC)n2nc(C)n3c(cc4sccc43)c2=O)cc1OCC (stereo not given) 92.1%
Cc1ccc2c(c1)c1ncnc(N3CCc4ccccc4C3)c1n2C 74.4%
Cc1ccc2cccc(O)c2[n+]1[O-] 53.1%
COc1ccc(NC(=O)CSc2nnc(-c3cccs3)n2Cc2ccco2)cc1OC 41.6%
C[n+]1ccccc1C1CCCC/C1=N\Nc1ccc([N+](=O)[O-])cc1[N+](=O)[O-] (stereo not given) 93.3%
O=C(NC(Nc1nc2ccc([N+](=O)[O-])cc2s1)(C(F)(F)F)C(F)(F)F)c1ccccc1 89.4%
Cc1ccc(NC(=O)CSc2nn3c(=O)c(C)nnc3s2)cc1Cl 53.8%
CCn1c(O)c(N=NC2=NC(=O)CS2)c2cc(C)ccc21 101%
CC1CCCCC1NC(=O)CCS(=O)(=O)c1cccc2nonc12 (stereo not given) 57.3%
CC[n+]1cc(C)ccc1/C=C/c1ccc(N(C)C)cc1 52.2%
Cc1cccn2c(=O)c3cc(C#N)c(=NC(=O)c4cccnc4)n(CC4CCCO4)c3nc12 (stereo not given) 123%

inhibition, inactive:
O=C1c2cccc3cccc(c23)C(=O)N1c1cccc(O)c1 26.1%
Cc1ccc(S(=O)(=O)N(C)c2ccc(OCC(=O)OCc3ccc(C#N)cc3)cc2)cc1 5.89%
Cc1ccc(NC(=O)CN(C)C(=O)c2ccc(Cl)c(S(=O)(=O)NCc3ccco3)c2)cc1 4.72%
C[C@@H]1CN([C@H](C)CO)C(=O)c2cc(NC(=O)NC3CCCCC3)ccc2O[C@H]1CN(C)S(C)(=O)=O 0.78%
CCOC(=O)[C@@H]1[C@H]2COc3ccc(Br)cc3[C@H]2N2C(=O)N(c3ccc(C)cc3)C(=O)[C@@]12C 10.5%
O=C(Cc1ccc2c(c1)CCCC2)Nc1ccccc1Cl 6.59%
O=C(NCCCCCCNC(=O)NCc1ccco1)NCc1ccco1 10.8%
COC(=O)[C@]1(Cc2ccccc2)N[C@H](CN(C)S(=O)(=O)c2ccc(OC(F)(F)F)cc2)[C@@H]2C(=O)N(Cc3ccccc3)C(=O)[C@@H]21 5.26%
Cc1ccc(S(=O)(=O)NC[C@H]2O[C@@H](n3cnc4c(N)ncnc43)[C@H](O)[C@@H]2O)s1 -6.3%
O=C(OCCN1C(=O)c2ccccc2C1=O)[C@@H]1CC(O)CN1S(=O)(=O)c1ccccc1[N+](=O)[O-] (stereo not given in full) 7.02%
Cc1ccc2c(c1)c1ncn(CCC3=CCCCC3)c(=O)c1n2C 18.4%
CC(C#N)OC(=O)c1cccnc1SCC(=O)Nc1ccc2c(c1)OCO2 (stereo not given) 8.21%
COc1cc(C2CC(=O)Oc3cc(OC)c(OC)c(OC)c32)cc(OC)c1OC (stereo not given) 5.32%
Cc1ccccc1NC(=O)Cn1c(=O)n(CC2CCCO2)c(=O)c2ccccc21 (stereo not given) 15.6%
CCCC/C(C)=N/NC(=O)NC1CCCCC1 10.5%
C=CCC[C@H](Cc1ccc(F)cc1)C(=O)OC[C@@H](Cc1c[nH]c2ccccc12)NC(=O)[C@H](CC=C)CC(=O)N[C@H](CO)Cc1ccccc1 3.33%
CC(=O)c1c(OCC(=O)N(C)C2CCCCC2)ccc2c(C)cc(=O)oc12 2.71%
CC(=O)Nc1ccc(NC(=O)COC(=O)C2CCC(C(C)(C)C)CC2)cc1 (stereo not given) 7.49%
CC(C)n1cnc2c(NCc3ccccc3)cc(OCC3CCN(C)CC3)cc21 19.4%
COc1ccc(CCNC(=O)Cn2c(=O)n(CC3CCCO3)c(=O)c3ccccc32)cc1OC (stereo not given) 7.5%
CC[C@]12c3[nH]c4ccc(Cl)cc4c3CCN1C(=O)[C@@H](CC(=O)NCCCOC)C[C@@H]2C(=O)N1CCN(C(=O)C2CC2)CC1 -3.2%
COc1ccc(CNC(=O)C2CCN(C(=O)c3ccco3)CC2)cc1 14.6%
O=C(NCCCN1CCOCC1)c1ccc(N2CCCC2)c([N+](=O)[O-])c1 52.4%
CN(C(=O)CSc1cccc[n+]1[O-])C1CCCCC1 1.33%
CC1Cc2ccccc2N1S(=O)(=O)c1cccc(C(=O)OCC(=O)N2CCOCC2)c1 (stereo not given) 7.49%
CCN(CC(=O)NC(C)C)C(=O)c1cc(S(=O)(=O)N2CCCCC2)ccc1N1CCCCC1 4.56%
CC(=O)N1Cc2ccccc2CC1C(=O)O (stereo not given) 2.65%
CS(=O)(=O)n1nc(-c2ccco2)nc1N -7.64%
O=C(COC(=O)Cc1ccc([N+](=O)[O-])cc1)NC1CCCCCC1 2.43%
CN(CC(=O)Nc1cccc2c1CCCC2)S(=O)(=O)c1ccc(Cl)cc1 3.84%
Cc1noc(C)c1S(=O)(=O)N(CC(=O)Nc1ccc2c(c1)OCCO2)c1ccc(C(C)C)cc1 23.3%
Fc1ccc(Nc2nnns2)cc1 11.1%
CCNC(=O)CSc1nc(-c2ccccc2)cs1 16.1%
CC1CCCCC1NC(=O)CCS(=O)(=O)c1ccc2c(c1)NC(=O)CO2 (stereo not given) -0.2%
CCOC(=O)[C@H]1[C@H]2COc3cc(OC)ccc3[C@@H]2N2C(=O)CN(Cc3ccc(Cl)cc3)C(=O)[C@@]12C 7.39%
O=C(NNS(=O)(=O)c1c(F)cc(F)c(Cl)c1F)C12CC3CC(CC(C3)C1)C2 6.19%
COC(=O)C1CCN(C(=O)COC(=O)c2cc(S(=O)(=O)N3CCOCC3)ccc2C)CC1 -3.08%
CC(C)OC(=O)c1cc(NC(=O)C2C3CCC(O3)C2C(=O)O)cc(C(=O)OC(C)C)c1 (stereo not given) 8.17%
CC(NC(=O)COC(=O)CCC(=O)c1ccc(Cl)cc1)c1ccccc1 (stereo not given) 10.1%
O=C1CCC/C=C/C[C@@H](CC(=O)N(CCO)Cc2ccccc2)C(=O)NC[C@H](c2ccccc2)O1 2.58%
COc1ccc2sc(-c3ccc(N(C)C)cc3)c(-c3ccc4cc[nH]c4c3)c2c1 9.19%
CCCS(=O)(=O)N1CCC(CCOc2ccccc2)(C(=O)OCC)CC1 17.7%
